According to PubChem BioAssay (NCI):
About 83,000 compounds went through this panel and 20% of them were active in at least one assay; those are over-represented in the sample as a whole.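 Activity criterion: percent growth below 10, measured after cells in 96-well plates were exposed to a single compound concentration for 48 hours.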 Active and inactive are the calls of the source.

Columns and labels:
Assay in all cases: NCI-60 one-dose screen, 48 h (100 = growth as untreated, 0 = no growth, -100 = all killed)
Conditions in all cases: 10 µM unless noted
[1] = tested on: DU-145 prostate
[2] = tested on: K-562 leukemia
[3] = tested on: MALME-3M melanoma
[4] = tested on: MDA-MB-231 breast
[5] = tested on: RXF 393 renal
[6] = tested on: SF-268 CNS
[7] = tested on: SF-295 CNS
[8] = tested on: SF-539 CNS
[9] = tested on: UACC-257 melanoma
[10] = tested on: M14 melanoma
[11] = tested on: HCT-15 colon
[12] = tested on: SNB-75 CNS
[13] = tested on: SNB-19 CNS
[14] = tested on: U251 CNS
[15] = tested on: PC-3 prostate
[16] = tested on: SK-MEL-5 melanoma
[17] = tested on: UACC-62 melanoma
[18] = tested on: LOX IMVI melanoma
[19] = tested on: SK-MEL-28 melanoma
[20] = tested on: HT29 colon

Measured: growth

COc1ccc2[nH]c(O)c(/C=c3/cc4c(c(-c5ccc(F)c(OC)c5)n3)=Nc3ccccc3-4)c2c1
inactive: [1] 30.3% | [6] 30.3% | [7] 104% | [8] 64.3% | [9] 103% | [12] 92.1% | [13] 47.6% | [15] 68.7% | [16] 57.2% | [17] 79.8%
active: [2] 0.38% | [3] -55.6% | [4] -47.5% | [5] -75.2% | [10] -8.58% | [11] -24% | [14] -70.1% | [18] -17.2% | [19] -51.2%

COc1ccc(C(=O)/C=C/c2c(C(F)(F)F)nc3sccn23)cc1OC
active: [1] -24.6% | [2] -15.1% | [7] -9.31% | [8] -5.52% | [18] 5.55%
inactive: [3] 71.4% | [4] 36.8% | [5] 39.1% | [6] 15.4% | [9] 56.8% | [10] 28.5% | [11] 24.6% | [12] 14.3% | [13] 33% | [14] 15.1% | [15] 53.3% | [16] 31.7% | [17] 20.6% | [19] 52.7%

O=C(NC(CSSCC(NC(=O)c1ccccc1)C(=O)O)C(=O)O)c1ccccc1 (configuration not stated)
inactive: [1] 114% | [2] 96% | [3] 109% | [4] 110% | [5] 116% | [6] 99.4% | [7] 106% | [8] 102% | [9] 102% | [10] 98.9% | [11] 99.8% | [12] 102% | [13] 107% | [14] 104% | [15] 95.8% | [16] 108% | [17] 99.6% | [18] 95.7% | [19] 118%

Nc1cc2c3c(cccc3c1)C(=O)N(CCN1CCCC1)C2=O
inactive: [1] 28.4% | [2] 14.7% | [3] 41.5% | [4] 55.2% | [5] 48.2% | [6] 33.7% | [7] 44.5% | [8] 29% | [9] 51.3% | [10] 49.4% | [11] 30.3% | [12] 48% | [13] 41.9% | [14] 28.9% | [15] 40.8% | [17] 26.6% | [18] 11.9% | [19] 62.3%
active: [16] 9.37%

O=C(O)C1CCC(=O)N1C(=O)OCc1ccccc1 (configuration not stated)
inactive: [1] 117% | [2] 92.4% | [3] 96.2% | [4] 112% | [5] 96.6% | [6] 111% | [7] 106% | [8] 96.9% | [9] 95.4% | [10] 102% | [11] 97.3% | [12] 80.9% | [13] 97.8% | [14] 102% | [15] 100% | [16] 105% | [17] 87% | [18] 98% | [19] 140%

COc1ccc(N=C(c2ccccc2)C2C(=O)c3ccccc3C2=O)cc1
inactive: [1] 99.8% | [2] 75.4% | [3] 103% | [4] 103% | [5] 72.1% | [6] 97.7% | [7] 67.2% | [8] 72.3% | [9] 93.8% | [10] 92% | [11] 67% | [12] 76.3% | [13] 89.5% | [14] 81.8% | [15] 32.3% | [16] 71.4% | [17] 63% | [18] 75.4% | [19] 74.1%

N=C1CCC(=N)c2c1c(O)c1ccccc1c2O
inactive: [1] 106% | [2] 65.1% | [3] 135% | [4] 89.6% | [5] 79.6% | [6] 85.4% | [7] 102% | [8] 171% | [9] 101% | [10] 118% | [11] 108% | [12] 87.2% | [13] 103% | [14] 100% | [15] 80.3% | [16] 126% | [17] 102% | [18] 81.9% | [19] 106%

COc1cc(N2C(=O)c3nccnc3C2=O)cc(OC)c1OC
inactive: [1] 115% | [2] 98.1% | [3] 96% | [4] 93.1% | [5] 126% | [6] 111% | [7] 110% | [8] 119% | [9] 105% | [10] 91.8% | [11] 104% | [12] 103% | [13] 106% | [14] 97.5% | [15] 98.7% | [16] 111% | [17] 114% | [18] 106% | [19] 108%

Cc1ccc(N2CCN(C(=S)c3cccs3)CC2)cc1
inactive: [1] 108% | [2] 89.1% | [3] 100% | [4] 97.1% | [5] 111% | [6] 107% | [7] 103% | [8] 101% | [9] 101% | [10] 103% | [11] 96.3% | [12] 94.3% | [13] 100% | [14] 96.3% | [15] 92.9% | [16] 95.2% | [17] 90.1% | [18] 116% | [19] 102%

COc1ccc2c(c1)O/C(=C\c1cccc(OCC(=O)Nc3nc(C)c(C)s3)c1)C2=O
inactive: [4] 21.2% | [9] 88.5% | [11] 94.1% | [13] 88.5% | [16] 111% | [17] 81.7% | [19] 84.8%
active: [1] -96.2% | [2] -41.3% | [3] -54% | [5] -66.3% | [6] -55.4% | [7] -80.2% | [8] -78.9% | [10] -15.1% | [12] -63.1% | [14] -64.5% | [15] -38.7% | [18] -68%

CCN1C(=O)N(CC)C2Nn3c(s/c(=C\c4cccc([N+](=O)[O-])c4)c3=O)=NC21 (configuration not stated)
inactive: [1] 30.5% | [2] 19.9% | [3] 57.8% | [4] 30.7% | [5] 25.4% | [6] 63.9% | [7] 31% | [8] 12.8% | [9] 77.5% | [10] 22.2% | [11] 31.8% | [12] 20% | [13] 53.3% | [14] 33.5% | [15] 35.8% | [16] 31.8% | [17] 47% | [18] 56.4% | [19] 57.3%

COC(=O)[C@H](CSC)N(C)C(=O)[C@@H]1CSSC[C@@H](NC(=O)c2nc3ccccc3cc2O)C(=O)NCC(=O)N1C
inactive: [1] 77.6% | [2] 48.8% | [3] 96.7% | [4] 81.3% | [5] 101% | [6] 79.2% | [7] 114% | [8] 87.2% | [9] 76.1% | [10] 46.2% | [11] 99.1% | [12] 132% | [13] 92.7% | [14] 91.2% | [15] 72.7% | [16] 38% | [18] 48.3% | [19] 83.4%

O=Cc1c[nH]c2ccc(-c3csc4ccccc34)cc12
inactive: [1] 80% | [3] 44.4% | [4] 45.7% | [5] 45.3% | [6] 44.5% | [8] 30.9% | [9] 39.3% | [10] 23.5% | [20] 16.5% | [12] 39.9% | [13] 34.3% | [14] 25.2% | [15] 61.9% | [16] 61% | [17] 34% | [18] 39.5% | [19] 69.8%
active: [2] 8.16% | [7] -22.6%

COc1cccc(-c2nc3sccn3c2-c2ccnc(NCCNS(=O)(=O)c3cccc(F)c3)c2)c1
inactive: [1] 29.7% | [2] 19% | [3] 46.6% | [4] 64.6% | [5] 39.9% | [6] 37.8% | [7] 15.5% | [8] 70.7% | [9] 44.6% | [10] 33.3% | [20] 27.9% | [12] 27.4% | [13] 59.2% | [14] 45.4% | [15] 14.1% | [18] 32.7% | [19] 56.1%
active: [16] 2.05%

COc1cc(/C=C/C(=O)c2ccc(Nc3nc(Nc4ccc(F)cc4)nc(Nc4ccc(Cl)cc4)n3)cc2)cc(OC)c1OC
active: [5] -31.1% | [20] 3.82% | [12] 0.259% | [19] -32.9%
inactive: [1] 68.5% | [2] 35.8% | [3] 56.2% | [4] 62.6% | [6] 74.8% | [7] 369% | [8] 67.7% | [9] 102% | [10] 65.6% | [13] 101% | [14] 27.5% | [15] 21.4% | [16] 33.5% | [17] 56.5% | [18] 37.3%

COc1ccc2[nH]c(O)c(C(=Nc3ccc(N(C)C(=O)CN4CCN(C)CC4)cc3)c3ccccc3)c2c1
inactive: [1] 27.7% | [3] 43.5% | [4] 28.4% | [6] 30.7% | [7] 48.3% | [9] 65.9% | [10] 29.3% | [20] 18% | [13] 57.5% | [14] 45.1% | [15] 56.6% | [16] 67.3% | [17] 75.3% | [19] 42.4%
active: [2] 5.35% | [5] -25.1% | [8] -38.9% | [12] -5.94% | [18] 9.09%
